The supplement of paper PMC8728848
About 410 targets per protein were measured; listed, in parts, are those with the strongest signals and a random draw of the rest.

Assays:
Test in all cases: glycan array binding signal (z-score within array); higher = stronger binding
Settings in all cases: glycan notation: IUPAC condensed, linker removed
[1] = target: Gal(b1-4)GlcNAc(b1-3)Gal(b1-4)GlcNAc(b1-3)Gal(b1-4)GlcNAc(b1-3)Gal(b1-4)GlcNAc(b1-3)Gal(b1-4)GlcNAc(b1-3)Gal(b1-4)GlcNAc(b1-2)Man(a1-3)[Gal(b1-4)GlcNAc(b1-3)Gal(b1-4)GlcNAc(b1-3)Gal(b1-4)GlcNAc(b1-3)Gal(b1-4)GlcNAc(b1-3)Gal(b1-4)GlcNAc(b1-3)Gal(b1-4)GlcNAc(b1-2)Man(a1-6)]Man(b1-4)GlcNAc(b1-4)GlcNAc
Summary of the method: (§1)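 Glycan array binding is given as a within-array Z-score, which can be read as non-binding when negative. The arrays, 3228 of them, came from the Consortium for Functional Glycomics database and were retained only where the protein sequence was available. Z-scores were averaged across arrays of the same protein sequence at different concentrations or buffers and across linkers.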

[2] = target: Gal(b1-6)Gal
Summary of the method: as §1

[3] = target: Gal3S(b1-3)GlcNAc
Summary of the method: as §1

[4] = target: Gal3S(b1-4)[Fuc(a1-3)]GlcNAc6S
Summary of the method: as §1

[5] = target: Gal6S(b1-3)GlcNAc
Summary of the method: as §1

[6] = target: Gal6S(b1-4)Glc6S
Summary of the method: as §1

[7] = target: GlcNAc(a1-3)Gal(b1-4)GlcNAc
Summary of the method: as §1

[8] = target: GlcNAc(b1-2)Gal(b1-3)GalNAc
Summary of the method: as §1

[9] = target: GlcNAc(b1-2)Man(a1-3)[GlcNAc(b1-4)][GlcNAc(b1-2)Man(a1-6)]Man(b1-4)GlcNAc(b1-4)GlcNAc
Summary of the method: as §1

[10] = target: GlcNAc(b1-3)Gal
Summary of the method: as §1

[11] = target: GlcNAc(b1-4)GlcNAc(b1-4)GlcNAc(b1-4)GlcNAc(b1-4)GlcNAc
Summary of the method: as §1

[12] = target: Man(a1-2)Man(a1-6)[Man(a1-3)]Man(a1-6)[Man(a1-2)Man(a1-2)Man(a1-3)]Man(b1-4)GlcNAc(b1-4)GlcNAc
Summary of the method: as §1

[13] = target: Man(a1-3)[Man(a1-6)]Man(a1-6)[Man(a1-3)]Man(b1-4)GlcNAc(b1-4)GlcNAc
Summary of the method: as §1

[14] = target: Neu5Ac(a2-3)Gal(b1-3)GalNAc6S
Summary of the method: as §1

[15] = target: Neu5Ac(a2-3)Gal(b1-3)GlcNAc(b1-3)Gal(b1-3)GlcNAc
Summary of the method: as §1

[16] = target: Neu5Ac(a2-3)Gal(b1-3)[Neu5Ac(a2-6)]GalNAc
Summary of the method: as §1

[17] = target: Neu5Ac(a2-3)Gal(b1-4)GlcNAc(b1-6)[Neu5Ac(a2-3)Gal(b1-3)]GalNAc
Summary of the method: as §1

[18] = target: Neu5Ac(a2-3)Gal(b1-4)[Fuc(a1-3)]GlcNAc(b1-3)Gal
Summary of the method: as §1

[19] = target: Neu5Ac(a2-6)Gal(b1-4)GlcNAc(b1-2)[Neu5Ac(a2-6)Gal(b1-4)GlcNAc(b1-6)]Man(a1-6)[Neu5Ac(a2-6)Gal(b1-4)GlcNAc(b1-2)Man(a1-3)][GlcNAc(b1-4)]Man(b1-4)GlcNAc(b1-4)GlcNAc
Summary of the method: as §1

[20] = target: Neu5Ac(a2-6)Gal(b1-4)GlcNAc(b1-3)Gal(b1-4)GlcNAc(b1-3)[Neu5Ac(a2-6)Gal(b1-4)GlcNAc(b1-3)Gal(b1-4)GlcNAc(b1-6)]GalNAc
Summary of the method: as §1

[21] = target: Neu5Ac(a2-6)GlcNAc(b1-4)GlcNAc
Summary of the method: as §1

[22] = target: Neu5Ac(a2-8)Neu5Ac(a2-3)[GalNAc(b1-4)]Gal(b1-4)Glc
Summary of the method: as §1

B1: rCnSL-A (Clitocybe nebularis) (protein)
chain: VNPNLPGPNDVFVGFRGTNNIVGAIYEKDGIKDTPLNNGADAEMGPGSYITDGLFTARIFASGSAGNNPGTTATVCKIYASGVQWRGAPKGYIPVAYFGNGPTAEQRRQTYLRTLGLPGTAIRFGNLNTNPGQGPTAPRQMVVPPGPLRSLLKASCFPAADTRLPQTLHYFEKRVDWNIITAADSQTWGH
B1 was tested, and the “glycan array binding signal (z-score)” value [1] was 7.72, the “glycan array binding signal (z-score)” value [2] was -0.201 and the “glycan array binding signal (z-score)” value [3] was -0.252. For the same binder, the “glycan array binding signal (z-score)” value [4] was -0.25, the “glycan array binding signal (z-score)” value [5] was -0.309 and the “glycan array binding signal (z-score)” value [6] was -0.241. For the same binder, the “glycan array binding signal (z-score)” value [7] was -0.253, the “glycan array binding signal (z-score)” value [8] was -0.27 and the “glycan array binding signal (z-score)” value [9] was -0.223. The “glycan array binding signal (z-score)” value [10] was -0.22, the “glycan array binding signal (z-score)” value [11] was -0.217 and the “glycan array binding signal (z-score)” value [12] was -0.138. For the same binder, the “glycan array binding signal (z-score)” value [13] was -0.237, the “glycan array binding signal (z-score)” value [14] was -0.234 and the “glycan array binding signal (z-score)” value [15] was -0.25. For the same binder, the “glycan array binding signal (z-score)” value [16] was -0.305, the “glycan array binding signal (z-score)” value [17] was -0.165 and the “glycan array binding signal (z-score)” value [18] was -0.229. For the same binder, the “glycan array binding signal (z-score)” value [19] was -0.269, the “glycan array binding signal (z-score)” value [20] was 0.406 and the “glycan array binding signal (z-score)” value [21] was -0.287. The “glycan array binding signal (z-score)” value [22] was -0.246.
